Test results: PubChem BioAssay AID1159580 (chemical genetic matrix, 2015)
Where “and” joins values, the source holds several entries; their conditions need not be identical. Identical values can stand only once. Among all 5,500 compounds or so, about 2,000 (36%) were called active. Inconclusive results (about 18%) are left out. The list shows a part of the results. Unmarked numbers belong to inactive results. Rule as the data show it: active = normalized growth mostly below about 0.91 (no sharp cut-off); inconclusive = no clear call, values can overlap the other calls; inactive = mostly above about 0.92.

Assay: chemical genetic growth profiling, strain panel (AID 1159580);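 also: tested at 20 µM; growth read once vehicle control cultures reached saturation at 30 °C; 1 = growth at the plate median or of vehicle wells; lower values mean less growth of the strain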
Conditions: S. cerevisiae deletion strains, growth OD

## CC1(C)CC[C@]2(C(=O)O)CC[C@]3(C)C(=CCC4[C@@]5(C)CC[C@H](O)[C@@](C)(CO)C5CC[C@]43C)C2C1 (stereo partly drawn)
Locus YAL021C, strain ccr4, active compounds read low
  normalized growth: 1
Locus YAL026C, strain drs2, active compounds read low
  normalized growth: 1.02
Locus YAL030W, strain snc1, active compounds read low
  normalized growth: 1.02
Locus YBL061C, strain skt5, active compounds read low
  normalized growth: 1.01
Locus YBR009C, strain hhf1, active compounds read low
  normalized growth: 1.02
Locus YBR021W, strain FUR4, active compounds read low
  normalized growth: 1.11
Locus YBR023C, strain chs3, active compounds read low
  normalized growth: 1.02
Locus YBR171W, strain sec66, active compounds read low
  normalized growth: 1.04
Locus YBR229C, strain ROT2, active compounds read low
  normalized growth: 1.02
Locus YBR231C, strain swc5, active compounds read low
  normalized growth: 1.02
Locus YBR279W, strain paf1, active compounds read low
  normalized growth: 1.02
Locus YCL011C, strain gbp2, active compounds read low
  normalized growth: 1.03
Locus YCL016C, strain dcc1, active compounds read low
  normalized growth: 1.03
Locus YCL029C, strain bik1, active compounds read low
  normalized growth: 0.977
Locus YCL061C, strain MRC1, active compounds read low
  normalized growth: 1.02
Locus YCL069W, strain vba3, active compounds read low
  normalized growth: 1.03
Locus YCR088W, strain abp1, active compounds read low
  normalized growth: 1.02
Locus YDL005C, strain med2, active compounds read low
  normalized growth: 1.04
Locus YDL035C, strain GPR1, active compounds read low
  normalized growth: 1.04
Locus YDL040C, strain nat1, active compounds read low
  normalized growth: 1.05
Locus YDL074C, strain BRE1, active compounds read low
  normalized growth: 0.981
Locus YDL101C, strain DUN1, active compounds read low
  normalized growth: 1.02
Locus YDL134C, strain PPH21, active compounds read low
  normalized growth: 1.1
Locus YDL185W, strain tfp1, active compounds read low
  normalized growth: 0.946
Locus YDL192W, strain arf1, active compounds read low
  normalized growth: 0.99
Locus YDR001C, strain nth1, active compounds read low
  normalized growth: 1.02
Locus YDR069C, strain doa4, active compounds read low
  normalized growth: 1.03
Locus YDR101C, strain arx1, active compounds read low
  normalized growth: 1.01
Locus YDR137W, strain rgp1, active compounds read low
  normalized growth: 1.04
Locus YDR159W, strain sac3, active compounds read low
  normalized growth: 1.04
Locus YDR162C, strain NBP2, active compounds read low
  normalized growth: 1.07
Locus YDR195W, strain ref2
  normalized growth: 1.08
Locus YDR297W, strain sur2, active compounds read low
  normalized growth: 1.03
Locus YDR318W, strain mcm21, active compounds read low
  normalized growth: 0.999
Locus YDR334W, strain swr1, active compounds read low
  normalized growth: 1.03
Locus YDR335W, strain msn5, active compounds read low
  normalized growth: 1.02
Locus YDR388W, active compounds read low
  normalized growth: 0.994
Locus YDR392W, strain spt3, active compounds read low
  normalized growth: 1.01
Locus YDR502C, strain sam2, active compounds read low
  normalized growth: 0.999
Locus YEL003W, strain gim4, active compounds read low
  normalized growth: 1.02
Locus YEL037C, strain rad23, active compounds read low
  normalized growth: 1.02
Locus YEL061C, strain CIN8 (second series), active compounds read low
  normalized growth: 1.02
Locus YEL061C, strain CIN8, active compounds read low
  normalized growth: 1
Locus YER015W, strain faa2, active compounds read low
  normalized growth: 1.02
Locus YER016W, strain bim1, active compounds read low
  normalized growth: 1.03
Locus YER110C, active compounds read low
  normalized growth: 0.987
Locus YER111C, strain swi4, active compounds read low
  normalized growth: 1.02
Locus YER155C, strain BEM2 (second series), active compounds read low
  normalized growth: 1.03
Locus YER155C, strain BEM2, active compounds read low
  normalized growth: 1.01
Locus YER167W, strain BCK2, active compounds read low
  normalized growth: 1.02
Locus YFR010W, strain ubp6, active compounds read low
  normalized growth: 1.02
Locus YGL078C, strain dbp3, active compounds read low
  normalized growth: 0.994
Locus YGL086W, strain mad1, active compounds read low
  normalized growth: 1.24 [resistant] (active)
Locus YGL167C, strain pmr1, active compounds read low
  normalized growth: 1.03
Locus YGL173C, strain kem1, active compounds read low
  normalized growth: 1.03
Locus YGL227W, strain vid30, active compounds read low
  normalized growth: 1.03
Locus YGL240W, strain doc1, active compounds read low
  normalized growth: 1.01
Locus YGL248W, strain PDE1, active compounds read low
  normalized growth: 1.03
Locus YGL253W, strain hxk2, active compounds read low
  normalized growth: 1.02
Locus YGR078C, strain PAC10, active compounds read low
  normalized growth: 1.03
Locus YGR135W, strain pre9, active compounds read low
  normalized growth: 1.01
Locus YGR229C, strain SMI1, active compounds read low
  normalized growth: 1.02
Locus YGR252W, strain gcn5, active compounds read low
  normalized growth: 1.02
Locus YHR013C, strain ard1, active compounds read low
  normalized growth: 1.06
Locus YHR027C, strain rpn1, active compounds read low
  normalized growth: 1.02
Locus YHR030C, strain SLT2, active compounds read low
  normalized growth: 0.989 and 1.03
Locus YHR079C, strain IRE1 (second series), active compounds read low
  normalized growth: 0.999
Locus YHR079C, strain IRE1, active compounds read low
  normalized growth: 1.02
Locus YHR094C, strain hxt1, active compounds read low
  normalized growth: 1
Locus YHR129C, strain ARP1, active compounds read low
  normalized growth: 1
Locus YHR142W, strain chs7, active compounds read low
  normalized growth: 1.03
Locus YHR200W, strain rpn10, active compounds read low
  normalized growth: 1.01
Locus YIL066C, strain RNR3, active compounds read low
  normalized growth: 1.03
Locus YIL073C, strain SPO22, active compounds read low
  normalized growth: 1
Locus YIL125W, strain kgd1, active compounds read low
  normalized growth: 0.99
Locus YIR030C, strain dcg1, active compounds read low
  normalized growth: 1.04
Locus YJL092W, strain hpr5, active compounds read low
  normalized growth: 1.03
Locus YJL095W, strain BCK1 (second series), active compounds read low
  normalized growth: 1.02
Locus YJL095W, strain BCK1, active compounds read low
  normalized growth: 1.04 and 0.98
Locus YJL115W, strain asf1, active compounds read low
  normalized growth: 1.03
Locus YJL129C, strain trk1, active compounds read low
  normalized growth: 1.02
Locus YJL134W, strain LCB3, active compounds read low
  normalized growth: 0.995
Locus YJL154C, strain vps35, active compounds read low
  normalized growth: 1.02
Locus YJL164C, strain tpk1, active compounds read low
  normalized growth: 1.05
Locus YJL166W, strain qcr8, active compounds read low
  normalized growth: 1.02
Locus YJL168C, strain set2, active compounds read low
  normalized growth: 0.998
Locus YJL187C, strain SWE1 (second series), active compounds read low
  normalized growth: 1.02
Locus YJL187C, strain SWE1, active compounds read low
  normalized growth: 1.04
Locus YJR043C, strain POL32, active compounds read low
  normalized growth: 1.03
Locus YJR066W, strain TOR1, active compounds read low
  normalized growth: 0.977
Locus YKL085W, strain MDH1 (second series), active compounds read low
  normalized growth: 1.16 [resistant] (active)
Locus YKL085W, strain MDH1, active compounds read low
  normalized growth: 1.16 [resistant] (active)
Locus YKL160W, strain elf1, active compounds read low
  normalized growth: 1.02
Locus YKL190W, strain CNB1, active compounds read low
  normalized growth: 1.02
Locus YKR001C, strain vps1, active compounds read low
  normalized growth: 0.996
Locus YKR026C, strain gcn3, active compounds read low
  normalized growth: 1.03
Locus YKR091W, strain srl3, active compounds read low
  normalized growth: 1.03
Locus YLL001W, strain dnm1, active compounds read low
  normalized growth: 1.02
Locus YLL026W, active compounds read low
  normalized growth: 1.02
Locus YLL041C, strain sdh2, active compounds read low
  normalized growth: 1.12 [resistant] (active)
Locus YLR027C, strain aat2, active compounds read low
  normalized growth: 1.02
Locus YLR039C, strain RIC1, active compounds read low
  normalized growth: 1.04
Locus YLR058C, strain SHM2, active compounds read low
  normalized growth: 1.01
Locus YLR102C, strain apc9, active compounds read low
  normalized growth: 0.991
Locus YLR113W, strain HOG1, active compounds read low
  normalized growth: 0.929
Locus YLR221C, strain rsa3, active compounds read low
  normalized growth: 1.02
Locus YLR258W, strain gsy2, active compounds read low
  normalized growth: 1.02
Locus YLR262C, strain YPT6 (second series), active compounds read low
  normalized growth: 1.03
Locus YLR262C, strain YPT6, active compounds read low
  normalized growth: 1.09
Locus YLR268W, strain sec22, active compounds read low
  normalized growth: 1.01
Locus YLR320W, strain mms22, active compounds read low
  normalized growth: 1.03
Locus YLR330W, strain CHS5, active compounds read low
  normalized growth: 0.994
Locus YLR342W, strain FKS1 (second series), active compounds read low
  normalized growth: 1.05
Locus YLR342W, strain FKS1, active compounds read low
  normalized growth: 1.03
Locus YLR357W, strain rsc2, active compounds read low
  normalized growth: 1.01
Locus YLR370C, strain arc18, active compounds read low
  normalized growth: 1.02
Locus YLR371W, strain rom2, active compounds read low
  normalized growth: 0.958
Locus YLR384C, strain iki3, active compounds read low
  normalized growth: 1.01
Locus YLR418C, strain cdc73, active compounds read low
  normalized growth: 1.02
Locus YML016C, strain PPZ1, active compounds read low
  normalized growth: 1.01
Locus YML032C, strain rad52, active compounds read low
  normalized growth: 0.998
Locus YML120C, strain ndi1, active compounds read low
  normalized growth: 1.02
Locus YML124C, strain tub3, active compounds read low
  normalized growth: 0.996
Locus YMR058W, strain fet3, active compounds read low
  normalized growth: 1.03
Locus YMR078C, strain ctf18, active compounds read low
  normalized growth: 0.991
Locus YMR125W, strain sto1, active compounds read low
  normalized growth: 1.03
Locus YMR129W, active compounds read low
  normalized growth: 1.02
Locus YMR205C, strain PFK2, active compounds read low
  normalized growth: 1.03
Locus YMR223W, strain ubp8, active compounds read low
  normalized growth: 1
Locus YMR231W, strain pep5, active compounds read low
  normalized growth: 1.01
Locus YMR307W, strain GAS1, active compounds read low
  normalized growth: 0.931
Locus YNL067W, strain RPL9B, active compounds read low
  normalized growth: 1.04
Locus YNL071W, strain lat1, active compounds read low
  normalized growth: 1.02
Locus YNL128W, strain TEP1, active compounds read low
  normalized growth: 0.996
Locus YNL183C, strain NPR1, active compounds read low
  normalized growth: 0.878
Locus YNL209W, strain ssb2, active compounds read low
  normalized growth: 1.01
Locus YNL233W, strain BNI4, active compounds read low
  normalized growth: 1.03
Locus YNL248C, strain rpa49, active compounds read low
  normalized growth: 1.02
Locus YNL250W, strain rad50, active compounds read low
  normalized growth: 0.991
Locus YNL271C, strain bni1, active compounds read low
  normalized growth: 0.983
Locus YNL298W, strain CLA4, active compounds read low
  normalized growth: 0.992
Locus YNL307C, strain MCK1, active compounds read low
  normalized growth: 1.01
Locus YNL322C, strain KRE1 (second series), active compounds read low
  normalized growth: 1.02
Locus YNR049C, strain mso1, active compounds read low
  normalized growth: 1.02
Locus YNR052C, strain pop2, active compounds read low
  normalized growth: 0.997
Locus YOL012C, strain htz1
  normalized growth: 0.926
Locus YOL147C, strain pex11, active compounds read low
  normalized growth: 1
Locus YOR001W, strain rrp6, active compounds read low
  normalized growth: 1.01
Locus YOR061W, strain CKA2, active compounds read low
  normalized growth: 0.998
Locus YOR069W, strain VPS5, active compounds read low
  normalized growth: 1.01
Locus YOR070C, strain gyp1, active compounds read low
  normalized growth: 1
Locus YOR080W, strain dia2, active compounds read low
  normalized growth: 1.03
Locus YOR083W, strain WHI5, active compounds read low
  normalized growth: 1.02
Locus YOR106W, strain vam3, active compounds read low
  normalized growth: 1.04
Locus YOR136W, strain idh2, active compounds read low
  normalized growth: 0.999
Locus YOR144C, strain elg1, active compounds read low
  normalized growth: 1
Locus YOR184W, strain ser1, active compounds read low
  normalized growth: 1.01
Locus YOR231W, strain MKK1, active compounds read low
  normalized growth: 1.02
Locus YOR265W, strain rbl2, active compounds read low
  normalized growth: 1.01
Locus YOR270C, strain vph1, active compounds read low
  normalized growth: 1.05
Locus YOR290C, strain snf2, active compounds read low
  normalized growth: 1.03
Locus YOR316C, strain cot1, active compounds read low
  normalized growth: 0.989
Locus YPL051W, strain arl3, active compounds read low
  normalized growth: 1.01
Locus YPL078C, strain atp4, active compounds read low
  normalized growth: 1.02
Locus YPL106C, strain sse1, active compounds read low
  normalized growth: 1.04
Locus YPL240C, strain hsp82, active compounds read low
  normalized growth: 1.02
Locus YPL241C, strain CIN2, active compounds read low
  normalized growth: 0.999
Locus YPL256C, strain CLN2, active compounds read low
  normalized growth: 1.01
Locus YPR119W, strain clb2, active compounds read low
  normalized growth: 0.999
Locus YPR141C, strain kar3, active compounds read low
  normalized growth: 0.986
Locus YPR163C, strain tif3, active compounds read low
  normalized growth: 1
Locus YPR167C, strain met16, active compounds read low
  normalized growth: 0.996
Strain wtn01, active compounds read low
  normalized growth: 0.997
